The text below walks through data of PubChem BioAssay (EPA / NIEHS).

What all share (conditions): mRNA level, 48 h; actives raise or lower the signal
Read-out in test [1]: Cyclin D2 (CCND2), CCND2 (gene 894)
Kind of test: LTEA_HepaRG_CCND2: Life Technologies and Expression Analysis (LTEA) Assay for Cyclin D2 (CCND2) using HepaRG (AID 2283449).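 Note: CCND2 transcript measured by TaqMan qRT-PCR and normalised to three housekeeping genes.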 An outline of the steps: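 Chemicals in 0.5% DMSO, eight half-log concentrations from 100 uM top, were applied in duplicate for 48 h to human HepaRG cells in serum-free induction medium. CCND2 mRNA by TaqMan qRT-PCR, normalised to ACTB/GAPDH/POLR2A; bidirectional fit versus DMSO.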

Read-out in test [2]: Cyclin Dependent Kinase Inhibitor 1A (CDKN1A), CDKN1A (gene 1026)
Kind of test: LTEA_HepaRG_CDKN1A: Life Technologies and Expression Analysis (LTEA) Assay for Cyclin Dependent Kinase Inhibitor 1A (CDKN1A) using HepaRG (AID 2283450). An outline of the steps:
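Gain or loss of CDKN1A transcript is scored by bidirectional fitting against 0.5% DMSO vehicle. Human HepaRG cultures receive chemicals for 48 h across an 8-point series peaking at 100 uM; expression comes from qRT-PCR.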

Read-out in test [3]: catalase (CAT), CAT (gene 847)
Kind of test: LTEA_HepaRG_CAT: Life Technologies and Expression Analysis (LTEA) Assay for catalase (CAT) using HepaRG (AID 2283452). An outline of the steps: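 HepaRG cells in serum-free induction medium, 0.5% DMSO vehicle, exposed 48 h in duplicate over 8 half-log concentrations from 100 uM. CAT mRNA measured by qRT-PCR, normalized to ACTB, GAPDH, POLR2A; bidirectional fit versus DMSO.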

Read-out in test [4]: flavin-containing dimethylaniline monooxygenases 3 (FMO3), FMO3 (gene 2328)
Nature of the test: LTEA_HepaRG_FMO3: Life Technologies and Expression Analysis (LTEA) Assay for flavin-containing dimethylaniline monooxygenases 3 (FMO3) using HepaRG (AID 2283453). An outline of the steps:
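Differentiated HepaRG cells in serum-free induction medium, exposed 48 h in duplicate to 8 half-log concentrations up to 100 uM in 0.5% DMSO. FMO3 mRNA by qRT-PCR, normalized to ACTB, GAPDH, POLR2A; bidirectional fit vs DMSO.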

Read-out in test [5]: Cytochrome P450 (CYP1A1), CYP1A1 (gene 1543)
Kind of test: LTEA_HepaRG_CYP1A1: Life Technologies and Expression Analysis (LTEA) Assay for Cytochrome P450 (CYP1A1) using HepaRG (AID 2283454). An outline of the steps: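 Using HepaRG cultures with 0.5% DMSO as vehicle, eight-concentration exposures (max 100 uM) lasted 48 h. Transcript levels were measured by TaqMan qRT-PCR and normalized to ACTB, GAPDH and POLR2A.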

Read-out in test [6]: CFLAR gene, CFLAR (gene 8837)
Nature of the test: LTEA_HepaRG_CFLAR: Life Technologies and Expression Analysis (LTEA) Assay for CFLAR gene using HepaRG (AID 2283455). An outline of the steps: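 Differentiated HepaRG cells in serum-free induction medium were exposed 48 h in duplicate to eight half-log concentrations up to 100 uM in 0.5% DMSO; mRNA measured by TaqMan qRT-PCR, normalized to ACTB, GAPDH, POLR2A; bidirectional fitting versus DMSO.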

Read-out in test [7]: Forkhead box O1 (FOXO1), FOXO1 (gene 2308)
Kind of test: LTEA_HepaRG_FOXO1: Life Technologies and Expression Analysis (LTEA) Assay for Forkhead box O1 (FOXO1) using HepaRG (AID 2283456). An outline of the steps: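 Differentiated HepaRG cells, in serum-free induction medium with 0.5% DMSO, exposed 48 h in duplicate to 8-point half-log series from 100 uM. FOXO1 mRNA measured by TaqMan qRT-PCR, normalized to ACTB, GAPDH, POLR2A; bidirectional fit versus DMSO.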

Read-out in test [8]: growth arrest and DNA damage 45 (GADD45A), GADD45A (gene 1647)
Kind of test: LTEA_HepaRG_GADD45A: Life Technologies and Expression Analysis (LTEA) Assay for growth arrest and DNA damage 45 (GADD45A) using HepaRG (AID 2283458). An outline of the steps:
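Cells plated and cultured 48 h, switched to serum-free induction medium, then dosed for 48 h (100 uM top, half-log dilutions, 0.5% DMSO). RNA was isolated and transcript measured by Fluidigm qRT-PCR.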

Read-out in test [9]: Forkhead box O3 (FOXO3), FOXO3 (gene 2309)
Kind of test: LTEA_HepaRG_FOXO3: Life Technologies and Expression Analysis (LTEA) Assay for Forkhead box O3 (FOXO3) using HepaRG (AID 2283459). An outline of the steps:
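Differentiated human HepaRG cells, 48 h post-plating, exposed in duplicate for 48 h in serum-free induction medium; 8-point half-log series from 100 uM in 0.5% DMSO. FOXO3 mRNA by TaqMan qRT-PCR, normalized to ACTB/GAPDH/POLR2A; bidirectional fit versus DMSO.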

Read-out in test [10]: ABC Transporter (ABCB1), ABCB1 (gene 5243)
Nature of the test: LTEA_HepaRG_ABCB1: Life Technologies and Expression Analysis (LTEA) Assay for ABC Transporter (ABCB1) using HepaRG (AID 2283460). An outline of the steps:
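HepaRG cells exposed in duplicate for 48 h in serum-free induction medium to eight half-log concentrations up to 100 uM in 0.5% DMSO. ABCB1 mRNA quantified by qRT-PCR, normalised to ACTB, GAPDH and POLR2A; fitted bidirectionally versus DMSO.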

Read-out in test [11]: growth arrest and DNA damage 45 (GADD45B), GADD45B (gene 4616)
Nature of the test: LTEA_HepaRG_GADD45B: Life Technologies and Expression Analysis (LTEA) Assay for growth arrest and DNA damage 45 (GADD45B) using HepaRG (AID 2283461). An outline of the steps:
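Human HepaRG monolayers receive chemicals for 48 h at eight half-log concentrations, highest 100 uM, in 0.5% DMSO. Expression is measured by TaqMan qRT-PCR and normalized to ACTB, GAPDH and POLR2A.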

Read-out in test [12]: ABC Transporter (ABCC3), ABCC3 (gene 8714)
Nature of the test: LTEA_HepaRG_ABCC3: Life Technologies and Expression Analysis (LTEA) Assay for ABC Transporter (ABCC3) using HepaRG (AID 2283462). An outline of the steps:
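Transcriptional change of ABCC3 in HepaRG after 48 h treatment, determined by qRT-PCR normalized to endogenous controls. Concentrations spanned eight half-log steps to 100 uM in 0.5% DMSO.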

Read-out in test [13]: ABC Transporter (ABCB11), ABCB11 (gene 8647)
Kind of test: LTEA_HepaRG_ABCB11: Life Technologies and Expression Analysis (LTEA) Assay for ABC Transporter (ABCB11) using HepaRG (AID 2283463). An outline of the steps: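 Differentiated human HepaRG cells in serum-free induction medium, dosed in duplicate for 48 h. Eight-point half-log series from 100 uM in 0.5% DMSO; ABCB11 mRNA by qRT-PCR, normalized to ACTB, GAPDH, POLR2A, fitted bidirectionally versus DMSO.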

Read-out in test [14]: ABC Transporter (ABCC2), ABCC2 (gene 1244)
Nature of the test: LTEA_HepaRG_ABCC2: Life Technologies and Expression Analysis (LTEA) Assay for ABC Transporter (ABCC2) using HepaRG (AID 2283464). An outline of the steps: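 After plating and 48 h culture, HepaRG medium is replaced with serum-free induction medium and chemicals are added (8 concentrations, max 100 uM, 0.5% DMSO) for 48 h. Total RNA then undergoes qRT-PCR for ABCC2 with housekeeping normalization.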

Read-out in test [15]: Broad substrate specificity ATP-binding cassette transporter ABCG2 (Homo sapiens) (UniProt Q9UNQ0)
Nature of the test: LTEA_HepaRG_ABCG2: Life Technologies and Expression Analysis (LTEA) Assay for ABC Transporter (ABCG2) using HepaRG (AID 2283465). An outline of the steps: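 Differentiated HepaRG cells were exposed for 48 h in serum-free induction medium to 8 half-log concentrations, top 100 uM, in 0.5% DMSO. ABCG2 mRNA was measured by qRT-PCR, normalized to ACTB, GAPDH and POLR2A, with bidirectional fitting versus DMSO.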

Read-out in test [16]: Peroxisomal acyl-coenzyme A oxidase 1 (ACOX1) gene, ACOX1 (gene 51)
Nature of the test: LTEA_HepaRG_ACOX1: Life Technologies and Expression Analysis (LTEA) Assay for Peroxisomal acyl-coenzyme A oxidase 1 (ACOX1) gene using HepaRG (AID 2283467). An outline of the steps:
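HepaRG cells, plated 48 h then switched to serum-free induction medium, were exposed in duplicate for 48 h to 8-point half-log concentrations up to 100 uM in 0.5% DMSO. ACOX1 mRNA was measured by qRT-PCR, normalized to ACTB/GAPDH/POLR2A, and fitted bidirectionally versus DMSO.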

Read-out in test [17]: Alkaline Phosphatase, Placental (ALPP) gene, ALPP (gene 250)
Kind of test: LTEA_HepaRG_ALPP: Life Technologies and Expression Analysis (LTEA) Assay for Alkaline Phosphatase, Placental (ALPP) gene using HepaRG (AID 2283468). An outline of the steps:
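Using human liver HepaRG cells, chemicals are tested in duplicate over 48 h at half-log concentrations topping at 100 uM; phenobarbital 1 mM serves as induction control. ALPP mRNA change by qRT-PCR, bidirectional fit against vehicle.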

Read-out in test [18]: ATP-citrate lyase (ACLY), ACLY (gene 47)
Nature of the test: LTEA_HepaRG_ACLY: Life Technologies and Expression Analysis (LTEA) Assay for ATP-citrate lyase (ACLY) using HepaRG (AID 2283466). An outline of the steps:
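Differentiated HepaRG cells exposed 48 h in serum-free induction medium to eight half-log concentrations up to 100 uM in 0.5% DMSO, duplicates. Transcript measured by Fluidigm TaqMan qRT-PCR, normalized to ACTB, GAPDH, POLR2A; bidirectional fit versus DMSO.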

Read-out in test [19]: Cyclin D1 (CCND1), CCND1 (gene 595)
Nature of the test: LTEA_HepaRG_CCND1: Life Technologies and Expression Analysis (LTEA) Assay for Cyclin D1 (CCND1) using HepaRG (AID 2283451).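 Note: TaqMan qRT-PCR transcript level normalised to ACTB GAPDH and POLR2A housekeeping genes.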 An outline of the steps: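 Expression change is measured by qRT-PCR in HepaRG cells after 48 h treatment across eight concentrations topping at 100 uM, with duplicate wells and DMSO (0.5%) serving as baseline for bidirectional fitting.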

The source holds several records for some structures; these can differ, active in one and inactive in another. Calls of active or inactive are those of the source. Rule for the calls: active = hit-call score of the fitted dose curve at least 0.9, where 1 is the maximum; inactive = score below 0.9.

Usually AC50 stands for the midpoint of the concentration-response curve, whichever way the signal moves.

Chain of Broad substrate specificity ATP-binding cassette transporter ABCG2 (Homo sapiens) (Q9UNQ0 whole entry, looked up): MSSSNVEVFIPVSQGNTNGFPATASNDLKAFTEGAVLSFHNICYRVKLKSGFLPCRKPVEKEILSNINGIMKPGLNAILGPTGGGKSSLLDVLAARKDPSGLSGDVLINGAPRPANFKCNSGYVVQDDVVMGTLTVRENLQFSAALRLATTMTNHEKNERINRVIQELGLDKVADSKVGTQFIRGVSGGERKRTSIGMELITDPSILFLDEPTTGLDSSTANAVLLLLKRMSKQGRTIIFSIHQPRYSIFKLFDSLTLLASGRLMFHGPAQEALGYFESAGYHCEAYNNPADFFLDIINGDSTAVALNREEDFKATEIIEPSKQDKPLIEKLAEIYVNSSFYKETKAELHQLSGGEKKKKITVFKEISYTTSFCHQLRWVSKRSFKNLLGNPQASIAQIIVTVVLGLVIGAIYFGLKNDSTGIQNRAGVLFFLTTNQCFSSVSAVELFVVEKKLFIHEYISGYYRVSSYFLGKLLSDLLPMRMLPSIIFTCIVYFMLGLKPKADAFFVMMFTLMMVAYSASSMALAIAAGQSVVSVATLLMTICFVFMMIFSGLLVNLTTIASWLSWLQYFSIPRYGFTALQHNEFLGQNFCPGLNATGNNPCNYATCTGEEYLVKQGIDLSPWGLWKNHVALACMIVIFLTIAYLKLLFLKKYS

As to `OCCC(F)(F)C(F)(F)C(F)(F)C(F)(F)C(F)(F)C(F)(F)C(F)(F)C(F)(F)F`, the molecule was classed as inactive in test [1], in test [2], in test [3], in [4], in test [5] and in test [6]. Further, the outcome in test [7], in test [8], in test [9], in test [10], in test [11] and in test [12] was inactive. Moreover, the molecule was classed as inactive in test [13], in [14], in test [15], in test [16] and in [17].

For the molecule `O=[N+]([O-])c1ccc(O)cc1`, the molecule was called inactive in test [1], in [2], in [3], in test [4], in [5] and in [6]. Further, the outcome in test [7], in test [8], in test [9], in [10], in test [11] and in test [13] was inactive. Also, the result in [14], in test [15], in test [18], in [16] and in [17] was inactive. The AC50 in test [5] is 78.2 µM (active).

In the case of `NC(=O)N1C(=O)C(C(=O)c2cc(Cl)cs2)c2cc(F)c(Cl)cc21` (centres undefined), the AC50 was 28.7 µM (active) in test [1]; 13.1 µM (active) in test [19]; 25.1 µM (active) in test [3]; 20 µM (active) in [4]; 3.31 µM (active) in test [5]; 12.6 µM (active) in test [7]. Moreover, the AC50 was 36 µM (active) in [8]; 35 µM (active) in [9]; 19.4 µM (active) in [10]; 28.1 µM (active) in test [11]; 12.8 µM (active) in test [12]; 15.6 µM (active) in test [13]. The AC50 in test [14] is 27.7 µM (active); in [15], 50 µM (active); in test [18], 21 µM (active); in test [16], 50 µM (active); in test [17], 50 µM (active). Besides, the call in [2] and in [6] was inactive.
